# Inconclusive results are not listed. Unmarked numbers belong to inactive results. The source made the active and inactive calls. The call rests on the fitted dose curve; in most records, active means well fitted activation curve with a large enough effect in the main read-out, with a control signal flat (not every such curve was filed as active); inconclusive means small, poorly fitted or top-dose-only effect, or effect the other way, or a change in a side signal; inactive means flat fitted curve, though single readings scatter.
# Target: 3',5'-cyclic-AMP phosphodiesterase 4B (Homo sapiens) (UniProt Q07343)
# Sequence (Q07343 whole entry, looked up): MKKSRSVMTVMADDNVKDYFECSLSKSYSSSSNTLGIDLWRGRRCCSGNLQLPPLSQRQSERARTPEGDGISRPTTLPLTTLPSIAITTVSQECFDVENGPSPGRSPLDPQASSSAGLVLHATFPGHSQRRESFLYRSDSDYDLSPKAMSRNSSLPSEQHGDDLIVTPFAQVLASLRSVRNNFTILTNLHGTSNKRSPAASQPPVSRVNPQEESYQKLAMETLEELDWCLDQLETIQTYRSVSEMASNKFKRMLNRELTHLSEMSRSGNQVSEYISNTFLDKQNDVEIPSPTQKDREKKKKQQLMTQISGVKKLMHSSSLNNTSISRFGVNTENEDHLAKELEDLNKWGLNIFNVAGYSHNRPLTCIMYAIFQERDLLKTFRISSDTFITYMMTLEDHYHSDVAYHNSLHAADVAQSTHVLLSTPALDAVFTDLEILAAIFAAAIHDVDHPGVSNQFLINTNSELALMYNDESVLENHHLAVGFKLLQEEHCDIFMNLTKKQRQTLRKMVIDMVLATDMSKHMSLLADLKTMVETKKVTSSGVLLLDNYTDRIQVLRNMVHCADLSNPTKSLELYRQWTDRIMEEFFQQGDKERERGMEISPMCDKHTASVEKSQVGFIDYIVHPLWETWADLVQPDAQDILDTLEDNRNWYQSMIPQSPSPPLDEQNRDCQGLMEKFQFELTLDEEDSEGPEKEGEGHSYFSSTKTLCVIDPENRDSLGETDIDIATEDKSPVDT
# Assay: qHTS Assay for Inhibitors of PDE-IV (AID 607); further: % of control where 0% means no effect
# Settings: HEK293 ACTOne CNG channel cells, membrane potential fluorescence; series mostly up to 22.9 µM; activation (PDE inhibition): at the top concentration
# Summary of the method: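 ACTOne HEK293 cells carry a modified cAMP-gated CNG channel and express endogenous PDE4; plated 1000 cells/well, compounds up to 22.9 uM final. Membrane-potential dye fluorescence (ex 535/em 590) was read; parental cells received 10 uM forskolin + 100 uM RO 20-1724.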
SMILES,activation (PDE inhibition),outcome
N[C@@H](Cc1cnc[nH]1)C(=O)O,-10.4%,–
CN1CCN(CCCN2c3ccccc3Sc3ccc(S(=O)(=O)N(C)C)cc32)CC1,21.6%,–
Cc1cc(N)c2cc(NC(=O)Nc3ccc4nc(C)cc(N)c4c3)ccc2n1,7.85%,–
CC(C)N=C(N)/N=C(\N)Nc1ccc(Cl)cc1,8.46%,–
COc1cccc2c1C(=O)c1c(O)c3c(c(O)c1C2=O)C[C@@](O)(C(C)=O)C[C@@H]3O[C@H]1C[C@H](N)[C@H](O)[C@H](C)O1,0.918%,–
CC(C)NC[C@@H](O)COc1cccc2ccccc12,–,inactive
CC(O)(P(=O)(O)O)P(=O)(O)O,-5.45%,–
C[N+]1(CCCCC[N+]2(C)CCCC2)CCCC1,–,inactive
Nc1nc2ncc(CNc3ccc(C(=O)N[C@@H](CCC(=O)O)C(=O)O)cc3)nc2c(=O)[nH]1,0.319%,–
Nc1cc(Cl)c(NC2=NCCN2)c(Cl)c1,-4.42%,–
O=C(OCCOCCO)c1ccccc1Nc1cccc(C(F)(F)F)c1,-3.43%,–
C[C@@H]1C(=O)NC2=Nc3cccc(Cl)c3CN21,8.29%,–
C[C@@H](CN(C)C)CN1c2ccccc2Sc2ccccc21,12.8%,–
COc1cc(NS(C)(=O)=O)ccc1Nc1c2ccccc2nc2ccccc12,-2.78%,–
CCCn1c(=O)[nH]c(=O)c2[nH]cnc21,0.891%,–
O=C(O)c1cc2cc(Cc3cccnc3)ccc2o1,-4.05%,–
CC(C)COC(=O)OCN1C(=O)CN(CCN2CC(=O)N(COC(=O)OCC(C)C)C(=O)C2)CC1=O,0.335%,–
NC(=NCCCCCCN=C(N)/N=C(\N)Nc1ccc(Cl)cc1)/N=C(\N)Nc1ccc(Cl)cc1,-7.25%,–
